Inconclusive results are not listed. Active and inactive are the calls of the source. Unless noted, calls come from the whole dose curve; as a rule, active = well fitted cell-killing curve with a large enough effect in the repeat runs; inconclusive = weak or mixed curves, or effect the other way; inactive = no such curve, though single readings can be large or run the other way.
Molecular target: Bile acid receptor (Homo sapiens) (UniProt Q96RI1)
Test: qHTS assay to identify small molecule antagonists of the farnesoid-X-receptor (FXR) signaling pathway (AID 743217; active = well fitted inhibition curve with a large enough effect in the signal ratio in the repeat runs, not every such curve was filed as active; the % refers to the signal ratio)
Details: HEK293T FXR-UAS-bla, beta-lactamase ratio, CDCA-stimulated, 16 h; series mostly up to 62.6 µM; activity change, negative = inhibition: at the top concentration
Outline: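 In this cell-based antagonist screen, inhibition of CDCA-driven (50 uM final) UAS-beta-lactamase expression in HEK 293T cells was measured by FRET fluorescence following 16 h compound exposure at 37 °C.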
% is set by controls: 0 for no effect and ±100 for the full control effect.

Sequence of Bile acid receptor (Homo sapiens) (Q96RI1 whole entry, looked up): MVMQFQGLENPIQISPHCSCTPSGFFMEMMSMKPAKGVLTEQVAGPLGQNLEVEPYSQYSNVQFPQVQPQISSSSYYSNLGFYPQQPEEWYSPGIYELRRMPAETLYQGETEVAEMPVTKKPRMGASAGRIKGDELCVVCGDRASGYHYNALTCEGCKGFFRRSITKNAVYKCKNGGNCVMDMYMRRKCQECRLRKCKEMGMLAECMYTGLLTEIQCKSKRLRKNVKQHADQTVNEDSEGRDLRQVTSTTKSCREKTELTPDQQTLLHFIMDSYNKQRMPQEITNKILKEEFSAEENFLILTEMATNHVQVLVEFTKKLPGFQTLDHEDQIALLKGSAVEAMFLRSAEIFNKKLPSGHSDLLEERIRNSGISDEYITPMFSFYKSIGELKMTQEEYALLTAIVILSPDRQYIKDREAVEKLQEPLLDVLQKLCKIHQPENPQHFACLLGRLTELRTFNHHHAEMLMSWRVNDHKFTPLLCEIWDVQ

SMILES | activity change, negative = inhibition
CC1CC(O)CC(C)(C)C1 (stereo not given) | -7% (inactive)
CCC(C)=O | 0.883% (inactive)
NC(=O)N(O)[C@@H]1C=C[C@H](Oc2cccc(Oc3ccc(F)cc3)c2)C1 | 11.8% (inactive)
CC(C)CCCCCCOC(=O)CCCCC(=O)OCCCCCCC(C)C | -1.81% (inactive)
C=CCNc1nc(NCC=C)nc(N2CCN(C(c3ccc(F)cc3)c3ccc(F)cc3)CC2)n1 | 7.58% (inactive)
Cc1nc2ccccn2c(=O)c1CCN1CCC(C(=O)c2ccc(F)cc2)CC1 | 2.47% (inactive)
CCCC(=O)O[C@]1(C(=O)COC(=O)CC)CC[C@H]2[C@@H]3CCC4=CC(=O)CC[C@]4(C)[C@H]3[C@@H](O)C[C@@]21C | -3.31% [at 29.1 µM] (inactive)

Tested on: not listed separately
Test: qHTS assay to identify small molecule agonists of the farnesoid-X-receptor (FXR) signaling pathway - cell viability counter screen (AID 743218); note: nearly all actives have a fitted effect of over 45% in size
Details: FXR-bla HEK293T viability, CellTiter-Glo luminescence, 16 h; series mostly up to 62.6 µM; viability change, negative = cytotoxic: at the top concentration
Outline: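 After 16 h at 37 C with test compounds, FXR-bla HEK 293T cells were given LiveBLAzer B/G substrate for 2 h at RT and then CellTiter-Glo; luminescence was taken after 30 min.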

SMILES | viability change, negative = cytotoxic
Cc1ccnc2ccccc12 | 1.27% (inactive)
Cc1nc2ccccc2s1 | -21.3% [at 81.1 µM] (inactive)
Nc1nccs1 | -10.3% (inactive)
CC1CN(c2cc3c(cc2F)c(=O)c(C(=O)O)cn3-c2ccc(F)cc2F)CCN1 (stereo not given) | 19.1% [at 5.95 µM] (inactive)
CCCOC(=O)c1ccc(N)cc1 | 3.49% (inactive)
O=Cc1c(Cl)cccc1Cl | -13.3% [at 81.1 µM] (inactive)
CCCOCCOCCO | 13.1% (inactive)
C/C(=N/NC(=O)c1ccncc1)C(=O)O | 11.7% (inactive)
OCCSc1ccccc1 | -9.95% (inactive)
CCOC(=O)c1ccccc1OC | 0.682% (inactive)
ON(Cc1ccccc1)Cc1ccccc1 | -1.3% (inactive)
Nc1ccc(Cl)cc1[N+](=O)[O-] | 0.686% (inactive)
CCC1(C)CC(=O)NC1=O (stereo not given) | -8.18% (inactive)
C=CC(C)(O)CCCC(C)CCCC(C)CCCC(C)C (stereo not given) | 21.7% (inactive)
CCC(C)=O | 1.92% (inactive)
CC1=NN(c2ccc(C(=O)O)cc2)C(=O)C1 | 3.18% (inactive)
CC(COc1ccc(C(C)(C)C)cc1)OS(=O)OCCCl (stereo not given) | 0.324% [at 81.1 µM] (inactive)
O=C(O)Cc1ccc(-c2ccccc2)cc1 | 7.97% (inactive)
